# From PubChem BioAssay (NCI)
# Compounds without any hit were thinned out: in the full panel of roughly 83,000, 20% have a hit.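 Single-concentration screen, 48 h exposure, 96-well plates. Endpoint: percent growth. Below 10 = active.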 Unmarked numbers belong to inactive results. Active and inactive are the calls of the source.
# Legend:
# Assay in all cases: NCI-60 one-dose screen, 48 h (100 = growth as untreated, 0 = no growth, -100 = all killed)
# Conditions in all cases: 10 µM
# SK-MEL-2 melanoma = test system: SK-MEL-2 melanoma
# EKVX NSCLC = test system: EKVX NSCLC
# SN12C renal = test system: SN12C renal
# UO-31 renal = test system: UO-31 renal
# TK-10 renal = test system: TK-10 renal
# ACHN renal = test system: ACHN renal
# CAKI-1 renal = test system: CAKI-1 renal
# A498 renal = test system: A498 renal
# CCRF-CEM leukemia = test system: CCRF-CEM leukemia
# MOLT-4 leukemia = test system: MOLT-4 leukemia
SMILES,growth (SK-MEL-2 melanoma),growth (EKVX NSCLC),growth (SN12C renal),growth (UO-31 renal),growth (TK-10 renal),growth (ACHN renal),growth (CAKI-1 renal),growth (A498 renal),growth (CCRF-CEM leukemia),growth (MOLT-4 leukemia)
O=C(NCCCCCCCCCC[P+](c1ccccc1)(c1ccccc1)c1ccccc1)c1ccc(-n2nc(-c3ccccc3O)nc2-c2ccccc2O)cc1,-79.6% (active),-90% (active),-76.4% (active),-84.3% (active),-91.1% (active),-98.6% (active),-68.5% (active),-75.1% (active),4.27% (active),-10.4% (active)
COc1ccc(C2NC(=S)NC(C)=C2C(=O)OC(C)C)cc1OC (stereo not given),114%,97.9%,101%,83.5%,106%,107%,97.4%,114%,95.9%,102%
Brc1ccc(/C=C/c2n(Cc3ccc4ccccc4c3)c3ccccc3[n+]2Cc2ccc3ccccc3c2)cc1,-88.9% (active),-81.6% (active),-58.9% (active),44.6%,-63.2% (active),-31.6% (active),-29.9% (active),54.9%,-14.2% (active),-7.46% (active)
O=C1Nc2cc(-c3ccc(NC(=O)c4cccc([N+](=O)[O-])c4)cc3)ccc2/C1=C/c1ccc[nH]1,51.4%,66.5%,101%,67.2%,108%,59.6%,97.8%,149%,91.2%,73.8%
Cn1c(O)c(N=Nc2nc(-c3cc4ccccc4oc3=O)cs2)c2cc(Br)ccc21,31.8%,65.4%,73.8%,77.9%,56.8%,35.4%,75.7%,16.5%,97.7%,104%
Cc1noc2c(Cc3ccc([N+](=O)[O-])cc3)nn(CC(=O)N/N=C/c3ccc(Br)cc3)c(=O)c12,116%,90.2%,81%,57.7%,112%,43.6%,84%,121%,103%,103%
CCCSc1nc(NC2CC2)c(C#N)c(-c2ccc(OC)cc2)n1,118%,101%,91.9%,93.6%,106%,85.2%,86.9%,100%,97.1%,100%
Cn1cc(/C=N/Nc2cccc(Cl)n2)c2ccccc21,87.5%,57.9%,69.6%,40.7%,113%,71.4%,66.9%,101%,48.2%,32.9%
Cc1ccc2nc3c(nc2c1)c1cc(I)ccc1n3CCN(C)C,52.2%,30.9%,21.4%,8.11% (active),48.9%,6.64% (active),8.68% (active),62.9%,32.7%,10%
O=c1oc2ccccc2cc1-c1csc(N=Nc2c(O)[nH]c3ccc(Br)cc23)n1,60.3%,73.7%,85.3%,82.7%,86.8%,48.8%,84.5%,54.1%,99.8%,103%
CC(C)(C)Nc1nc2cc(Cl)c(Cl)cc2nc1S(C)(=O)=O,37.2%,58.1%,20.1%,90%,99.8%,56.3%,53.2%,142%,-17.9% (active),-3.12% (active)
O=C(c1ccc(Cl)cc1)C1[C@H](c2ccccc2Br)[C@@H](c2ccccc2)NC12C(=O)Nc1ccc(Cl)cc12 (stereo not given in full),13.8%,16.5%,-58.6% (active),16.5%,42.5%,9.92% (active),8.98% (active),72.4%,18.8%,18%
CNCc1cccc2c1OCCCCCC[C@@](C)(O)CC1(CC1)S(=O)(=O)c1ccc(cc1)-c1cnc(N)c(n1)C(=O)N2,-98.7% (active),-97.4% (active),-93.9% (active),-96.8% (active),-92% (active),-100% (active),-94.6% (active),-94.5% (active),-6.39% (active),-44.5% (active)
CN1CCN(c2ccc(C(=O)/C=C/c3cc(Br)ccc3F)cc2)CC1,107%,55.7%,38.2%,44.2%,88.6%,63.7%,50%,107%,-11.4% (active),24%
